# “And” between values parts separate entries of the source, which are not always exact repeats. Equal entries are not always repeated. The source made the active and inactive calls. Entries that show only a call come without a potency. Calls follow the shape of the full dose curve.
# Target: Thyrotropin-releasing hormone receptor (Homo sapiens) (UniProt P34981)
# Assay: qHTS assay to identify small molecule agonists of the thyrotropin-releasing hormone receptor (TRHR) signaling pathway (AID 1346891)
# Settings: TRHR-HEK293 calcium fluorescence, agonist mode; series mostly up to 57.6 µM
# Excerpt: National Center for Advancing Translational Sciences [NCATS] NIH Chemical Genomics Center [NCGC] U.S. Environmental Protection Agency [EPA] National Institutes of Environmental Health Sciences [NIEHS] National Toxicology Program [NTP] Assay overview: Thyrotropin-releasing hormone (TRH) receptor (TRHR) is a G-protein-coupled receptor which binds the tripeptide thyrotropin releasing hormone. TRHR is found in the brain and, when bound by TRH, acts (through phospholipase C) to increase intracellular inositol trisphosphate. It plays a crucial role in the anterior pituitary where it controls the synthesis and secretion of thyroid stimulating hormone and prolactin. The TRHR-Hek293 assay is a cell-based assay, and it has the potential to screen G protein-coupled receptors. A compound/drug can either activate (agonist) or suppress (antagonist) GPCRs that can be monitored by levels of intracellular calcium. Using this assay, the Tox21 10K compound library was screened to identify potential TRHR agonists.
# Assay Protocol Summary: The TRHR-Hek293 cells were dispensed at 1500cells/4uL/well in 1536-well black-clear bottom plates using a Multidrop dispenser. After the assay plates were incubated at a 37 C/5% CO2 incubator for 18 hours, 4 uL of Dye-Loading Solution was added to each well. The plates were incubated at 37 C for 2 hours. For agonist mode, 23 nL of compounds dissolved in DMSO, positive controls or DMSO only was transferred to the assay plate by a pin tool. The fluorescence intensity in the plates was measured using FDSS 7000EX kinetic plate reader for 3 min at 1 sec intervals. Each test compound was measured at 15 concentrations and in triplicates.
# Potency is read from the fitted curve at half-maximal effect.
# Chain of Thyrotropin-releasing hormone receptor (Homo sapiens) (P34981 whole entry, looked up): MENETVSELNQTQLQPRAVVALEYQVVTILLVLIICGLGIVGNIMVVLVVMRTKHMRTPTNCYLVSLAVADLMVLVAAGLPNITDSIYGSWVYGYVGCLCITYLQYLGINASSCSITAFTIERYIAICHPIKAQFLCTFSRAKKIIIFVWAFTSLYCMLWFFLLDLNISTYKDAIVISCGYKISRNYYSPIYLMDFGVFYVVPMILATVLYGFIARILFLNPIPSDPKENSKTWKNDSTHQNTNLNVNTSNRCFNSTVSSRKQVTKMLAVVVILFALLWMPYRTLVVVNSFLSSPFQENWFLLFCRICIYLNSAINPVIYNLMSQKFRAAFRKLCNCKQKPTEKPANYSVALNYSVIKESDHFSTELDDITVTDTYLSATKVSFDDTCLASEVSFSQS
row,SMILES,Potency
1,Oc1ccc(-c2ccc(O)cc2)cc1,inactive
2,CCOC(=O)C1=C(C)NC(C)=C(C(=O)OCC)C1c1ccccc1/C=C/C(=O)OC(C)(C)C,inactive
3,CCC(C)c1ccccc1 (stereo not given),inactive
4,C=CC(=O)OCC(O)COc1ccccc1 (stereo not given),inactive
5,C/C=C/C=N/NC(=O)c1ccncc1,inactive
6,CCCCCCS,inactive
7,Nc1cc(Cl)c([N+](=O)[O-])cc1O,inactive
8,CCOC(=O)N1CCC(=C2c3ccc(Cl)cc3CCc3cccnc32)CC1,inactive
9,CS(C)(=O)=O,inactive
10,CCN(CC)CCOC(=O)C1(C2CCCCC2)CCCCC1,inactive
11,CCOC(=O)COc1ccc(C)cc1,inactive
12,Brc1ccccc1-c1ccccc1,inactive
13,O=C(O)c1cccc(Cl)n1,inactive
14,CCCCCCCC/C=C/CCCOC(C)=O,inactive
15,CCCCCCCCCCOCC(O)CN (stereo not given),inactive
16,c1ccc2c(c1)CCC2,inactive
17,O=C(c1ccccc1)c1cc(Cl)ccc1O,inactive
18,NCCCC(O)(P(=O)(O)O)P(=O)(O)O,inactive
19,[O]=[Zr],inactive
20,CCCCCCCCCCCCN(CCO)CCO,inactive

row,SMILES,Potency
1,CCc1c(C(=O)O)c(=O)cnn1-c1ccc(Cl)cc1,inactive
2,CN(Cc1cc(Br)cc(Br)c1N)C1CCCCC1,inactive
3,CCN=c1cc2oc3cc(NCC)c(C)cc3c(-c3ccccc3C(=O)OCC)c-2cc1C,6.89 µM (active) and 5.49 µM (active)
4,CN(C)CCCN1c2ccccc2CCc2ccccc21,inactive
5,CCN(CC)c1ccc(N)cc1,inactive
6,CCCCOC(=O)C(C)CC (stereo not given),inactive
7,OCCCCl,inactive
8,CCC(C)c1cc([N+](=O)[O-])cc([N+](=O)[O-])c1OC(=O)OC(C)C (stereo not given),inactive
9,Cn1cnc2ncnc(N)c21,inactive
10,C=C(C)CCCC,inactive
11,C/C=C/C(=O)C1=C(C)CCCC1(C)C,inactive
12,CCC(C)(C)c1cc(O)c(C(C)(C)CC)cc1O,inactive
13,O=C(Nc1ccc(Cl)c(Cl)c1)c1cc(Cl)cc(Cl)c1O,inactive
14,Cn1cccc1,inactive
15,CCCCCCCCCCCC(=O)N(CC)CC,inactive
16,Brc1ccccn1,inactive
17,ClC/C=C\CCl,inactive
18,Cc1c(C)n(Cc2ccccc2)c2ccc(C(=O)OCCN(C)C)cc12,inactive
19,CCCCCCCOC(=O)c1ccccc1C(=O)OCCCCCCC,inactive
20,O=Cc1ccc(F)cc1,inactive

# Source: PubChem BioAssay (Tox21)
